Experimental data published in PubChem BioAssay AID1626 (SRMLSC, 2009).
In all, about 220,000 compounds went through this assay and about 2,000 (0.91%) were called active. Another 2% or so got no clear call; they are omitted. The list is a sample of the results. Results with a measured potency or affinity are listed apart. A number with no mark means an inactive call. No stated cut-off is given here; in the data, inconclusive means inhibition above about 80% without an active follow-up result; inactive means below that; test concentration not stated here.

experiment: M. tuberculosis H37Rv growth inhibitors, H37Rv strain (AID 1626); details: hits give high values, concentration not given here;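 further: bacteria incubated seven days before Alamar blue readout; 0% = bacteria only wells and 100% = bacteria with antibiotic wells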

Row | Compound | inhibition [%]
1 | O=C(OCC(=O)N1CCN(C(=O)c2ccco2)CC1)c1cccc(S(=O)(=O)N2CCc3ccccc32)c1 | 2.78
2 | CC(C)C(=O)N1CCN(c2ccc([N+](=O)[O-])cc2Cl)CC1 | 0.58
3 | COc1ccc(/C=N/NC(=O)C(C)n2nnc3ccccc32)cc1OC (stereo not drawn) | -3.28
4 | C=CCN1C(=O)C(Cc2ccc(OC)cc2)S/C1=N\N=C\c1cccs1 (stereo not drawn) | -5.41
5 | COc1ccc(OC)c(C(=O)c2ccc(C(=O)N3CCCCC3)cc2)c1 | -2.08
6 | CCc1ccc2c(c1)C(O)(CC(=O)c1cccs1)C(=O)N2 (stereo not drawn) | 3.05
7 | Cc1cc(Br)c2c(c1)/C(=C/C(=O)c1cccs1)C(=O)N2 | 79.9
8 | Cc1cccc2c1NC(=O)/C2=C\C(=O)c1cccs1 | 12.6
9 | O=C(/C=C1\C(=O)Nc2ccccc21)/C=C1\C(=O)Nc2ccccc21 | 9.02
10 | Cn1c(N)c(C(=O)COC(=O)C2CC(=O)N(Cc3ccccc3)C2)c(=O)n(C)c1=O (stereo not drawn) | 0.39
11 | CC(C)(C)Nc1nc(SCC(=O)Nc2ccccc2)nc(N2CCOCC2)n1 | -1.07
12 | O=C(Nc1ccccc1)c1ccn[nH]1 | -7.96
13 | COc1ccccc1CNc1ncnc2cc(Cl)ccc12 | -2.22
14 | CC(C)N1CCC(N2CCN(C/C=C/c3ccccc3)CC2CCO)CC1 (stereo not drawn) | -1.35
15 | Cc1ccc(C(c2nnnn2C(C)(C)C)N2CCN(C3CCCC3)CC2)cc1 (stereo not drawn) | -4.57
16 | Cc1cc(C)c(-c2cc(NC(=O)CSc3nncn3C)n(-c3ccccc3)n2)cc1C | 5.63
17 | CCOC(=O)C1=C(CC)Nc2ccccc2N=C1NC(=O)c1cc(S(=O)(=O)N(C)C)ccc1Cl | 5.31
18 | CCOC(=O)C1=C(CC)Nc2ccccc2N=C1NC(=O)Nc1ccccc1OC | 5.38
19 | Cc1ccc(SCc2cc(=O)[nH]c(/N=C(\N)Nc3cccc4ccccc34)n2)cc1 | 2.6
20 | CC1(C)CC(=O)C2=C(C1)NC1=C(C(=O)c3ccccc31)C2c1ccccc1 (stereo not drawn) | 14.8

Row | Compound | inhibition [%]
21 | CC1(C)CC(=O)C2=C(C1)NC1=C(C(=O)c3ccccc31)C2c1cccnc1 (stereo not drawn) | 11.2
22 | CC1(C)CC(=O)C2=C(C1)NC1=C(C(=O)c3ccccc31)C2c1ccc(Cl)cc1 (stereo not drawn) | 44.9
23 | COc1cc(C2C3=C(CC(C)(C)CC3=O)NC3=C2C(=O)c2ccccc23)ccc1O (stereo not drawn) | 2.3
24 | CC1(C)CC(=O)C2=C(C1)NC1=C(C(=O)c3ccccc31)C2c1ccc(O)cc1 (stereo not drawn) | 7.92
25 | Cc1ccc(C2C3=C(CC(C)(C)CC3=O)NC3=C2C(=O)c2ccccc23)cc1 (stereo not drawn) | 9.84
26 | CCN(CC)S(=O)(=O)c1cccc(C(=O)N/N=C2\CCCC(=O)C2)c1 | -9.95
27 | CCNc1nc(SCCOc2ccc(Br)cc2)nc(N(C)C)n1 | -0.8
28 | Cc1nn(C)c(C)c1S(=O)(=O)N1CCC(C(=O)NCCC2=CCCCC2)CC1 | -9.44
29 | Cc1ccc(C)c(-c2cc(C(=O)Nc3cccc(C(=O)O)c3)c3ccccc3n2)c1 | 2.58
30 | COc1ccc(/C=C/C2=NN(Cc3ccccc3)C(=O)CC2)cc1 | -0.13
31 | Cc1cc(N2CCN(C)CC2)nc(-c2ccccc2O)n1 | -1.49
32 | COc1ccc(-c2nc3ccccc3c(=O)o2)cc1OC | 12.4
33 | CCC(=O)Nc1ccc(-c2nnc(-c3ccccc3)o2)cc1 | 5.07
34 | CCOc1ccc(-c2nc3ccccc3c(=O)o2)cc1 | 3.93
35 | O=C(Nc1ccc2nc(-c3ccccc3)oc2c1)c1ccco1 | -2.22
36 | O=C(COc1ccccc1)Nc1cccc(-c2nnc(-c3ccccc3)o2)c1 | 14.9
37 | CC(C)C(=O)Nc1cccc(-c2nc3ccccc3c(=O)o2)c1 | 0.23
38 | Cc1cccc(OCC(=O)Nc2cccc(-c3nnc(-c4ccccc4)o3)c2)c1C | 3.74
39 | O=C(Nc1ccc(-c2nc3cc(Cl)ccc3c(=O)o2)cc1)c1ccco1 | 9.67
40 | O=C1CC(c2ccc(Br)cc2)NC(c2ccc(Br)cc2)C1c1ccccc1 (stereo not drawn) | 15.2

Row | Compound | inhibition [%]
41 | Nc1cc(-c2ccccc2)nn1S(=O)(=O)c1ccc(Br)cc1 | 12.3
42 | COc1cc(SC)ccc1C(=O)Nc1ccc(C)cc1C | 2.28
43 | Cc1onc(-c2ccccc2)c1C(=O)N1CCN(C)CC1 | -7.83
44 | Cc1cc(C(=O)N/N=C2\CC(=O)c3ccccc32)c(C)n1-c1ccccc1 | -0.53
45 | COc1ccc(/C=N/NC(=O)CC2N=C(Cc3ccccc3)NNC2=O)cc1OC (stereo not drawn) | -1.24
46 | O=C(Oc1c(Cl)cc(Cl)c2ccccc12)N1CCCCC1 | 11.7
47 | NC(=O)CCC(NC(=O)c1ccc(Cl)cc1)C(=O)O (stereo not drawn) | 2.33
48 | COc1ccc(NC(=O)CCN2C(=O)[C@@H]3[C@H](C2=O)[C@H]2C=C[C@@H]3C2)cc1 | -1.56
49 | CCCC(=O)Nc1cccc(-c2nc3ccccc3o2)c1 | 5.23
50 | CC(=O)Nc1cccc(-c2nc3ccccc3c(=O)o2)c1 | 9.37
51 | O=C(Nc1ccc(-c2nc3ccccc3o2)cc1)c1ccc(N2C(=O)C3C4C=CC(C4)C3C2=O)cc1 (stereo not drawn) | 3.15
52 | COc1ccc(-c2nc3ccccc3c(=O)o2)cc1 | 11.6
53 | O=C1C2C3C=CC(C3)C2C(=O)N1c1ccc(-c2nc3ccccc3o2)cc1 (stereo not drawn) | 0.58
54 | CC(C)(C)C(=O)Nc1cccc(-c2nc3ccccc3c(=O)o2)c1 | 70.7
55 | COc1ccc(C2C(Oc3ccccc3)C(=O)N2c2ccc(C)c(C)c2)cc1OC (stereo not drawn) | 4.9
56 | Fc1ccc(CNC(=S)NC2CCCC2)cc1 | 2.21
57 | CCc1cc(C(=O)OC)c(NC(=O)CC2SC(N)=NC2=O)s1 (stereo not drawn) | 3.51
58 | CC(=O)N1CCN(c2ccc(N=Cc3c(O)n(-c4ccc(Cl)cc4)c(=O)[nH]c3=O)cc2)CC1 | -7.57
